This note sets out measurements from PubChem BioAssay AID1851 (National Center for Advancing Translational Sciences (NCATS), 2009).

The whole screen tested about 16,000 compounds, of which about 5,100 (32%) were called active. Another 25% or so got no clear call; they are omitted. Calls follow the shape of the dose curve; as a rule, active = well fitted curve in the direction sought with a large enough effect; inconclusive = small, poorly fitted or top-dose-only effect, or effect the other way; inactive = no such curve, though single readings can be large or run the other way. This is one part of the list.
% is scaled to controls: 0 for no effect and ±100 for the full control effect.

Chain of Cytochrome P450 3A4 (Homo sapiens) (P08684 whole entry, looked up): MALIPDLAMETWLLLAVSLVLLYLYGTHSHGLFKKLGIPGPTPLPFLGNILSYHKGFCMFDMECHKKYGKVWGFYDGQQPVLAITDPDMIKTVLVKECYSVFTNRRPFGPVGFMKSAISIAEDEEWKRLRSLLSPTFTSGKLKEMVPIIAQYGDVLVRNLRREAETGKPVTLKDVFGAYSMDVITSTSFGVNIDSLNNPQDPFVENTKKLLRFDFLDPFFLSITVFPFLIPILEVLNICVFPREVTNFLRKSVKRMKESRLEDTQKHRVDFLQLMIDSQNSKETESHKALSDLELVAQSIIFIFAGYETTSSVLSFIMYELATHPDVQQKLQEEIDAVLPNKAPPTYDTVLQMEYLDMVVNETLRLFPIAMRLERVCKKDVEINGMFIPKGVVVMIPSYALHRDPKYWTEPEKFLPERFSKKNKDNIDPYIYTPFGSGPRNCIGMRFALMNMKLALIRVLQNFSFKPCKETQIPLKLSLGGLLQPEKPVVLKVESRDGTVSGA

This experiment concerns the target Cytochrome P450 3A4 (Homo sapiens) (UniProt P08684). The experiment is described as follows: Cytochrome panel assay with activity outcomes. The note with it: recombinant CYP, pro-luciferin dealkylation, luminescence, p450-cyp3a4; series mostly up to 57.1 µM.
As usually defined, the AC50 is the concentration giving half of the maximal activity seen. For `Cc1cc(N2CCOCC2)nc(SCc2ccc(Cl)cc2Cl)n1`, the half-maximal activity concentration (AC50) is 2.24 µM (active).
With `CCOc1[nH]n(-c2ccc(Cl)cc2)c(=O)c1C=Nc1ccc(O)cc1`, the AC50 entry was “inactive”.
In the case of `COc1ccc(S(=O)(=O)n2ccc(-c3cnc(-c4ccccc4)s3)n2)cc1`, the half-maximal activity concentration (AC50) is 3.98 µM (active).
On the same count and under the same terms, the figure for `CN1CCN(c2ncc3nc(-c4cccc(C#N)c4)c(=O)n(Cc4ccc(F)cc4)c3n2)CC1` is 20 µM (active); for `CC(C)=CCC/C(C)=C/CO/N=C1/C[C@@H](O)[C@@H](O)[C@@H]2[C@@H]3C(=O)N(Cc4ccc5c(c4)OCO5)C(=O)[C@H]3CC[C@H]12` it is 1.58 µM (active); for `CCC(C)NC(=O)NC(=O)N(C1CCCCC1)S(C)(=O)=O` (stereo unspecified) it is “inactive”.
Same read-out and setting: to `CC(N)=O` belongs “inactive”; to `CCCS(=O)(=O)N1CCCC(C(=O)N2CCOCC2)C1` (stereo unspecified), “inactive”.
`C[N+]1(CCC(=O)c2ccco2)CC2CCC(CC2)C1` (stereo unspecified): the activity, negative = inhibition is 1.47% [at 11.4 µM] (inactive).
In the case of `COc1ccc(CNc2cc(-c3cccc(NS(C)(=O)=O)c3)ncn2)c(OC)c1`, the concentration at half-maximal activity (AC50) is 2.51 µM (active).
For `COc1ccc(Br)c2c1C[C@H](C(=O)O)CC2`, the activity, negative = inhibition is -12.7% [at 11.4 µM] (inactive).
As for `CN(C)CCCc1c2ccccc2nc2ccc(Cl)cc12`, the activity, negative = inhibition was -1.41% [at 11.4 µM] (inactive).
Consider `Cc1ccc(/C=C/C(=O)NC(=S)Nc2ccccc2C(=O)NC2CCCCC2)cc1`, for which the concentration at half-maximal activity (AC50) was 8.91 µM (active).
For `O=C1[C@@H]2[C@@H](C(=O)N1c1ccc(OCc3ccccc3)cc1)[C@@H]1c3ccccc3[C@@H]2[n+]2ccccc21`, the activity, negative = inhibition was -9.33% [at 11.4 µM] (inactive).
Regarding `COC(=O)[C@@]1(Cc2ccccc2)[C@H]2c3cc(C(=O)N4CCCC4)n(Cc4nc5ccccc5[nH]4)c3C[C@H]2CN1C(=O)c1ccccc1`, the half-maximal activity concentration (AC50) was 1.26 µM (active).
Still for that read-out and setting: the entry for `CCOC(=O)NC(NC(=O)OCC)C(=O)c1ccc(F)cc1` is “inactive”; for `O=C1C=C(NCCN2CCOCC2)CC(c2ccccc2)C1` (stereo unspecified) it is “inactive”.
Take `O=C1c2ccccc2C(=O)N1CC(=O)N1c2ccccc2CCc2ccccc21`: the AC50 is 12.6 µM (active).
`c1ccc2sc(SCCSc3nc4ccccc4s3)nc2c1`: the activity, negative = inhibition was 14.9% [at 11.4 µM] (inactive).
Take `O=C(O)[C@@H]1[C@@H](C(=O)NCc2ccccn2)[C@@H]2C=C[C@@H]1O2`: the activity, negative = inhibition is -5.18% [at 11.4 µM] (inactive).
In the case of `O=C1C2C3C=CC(C3)C2C(=O)N1/N=C/c1cn(Cc2ccc(F)cc2)c2ccccc12` (stereo unspecified), the AC50 is 2.82 µM (active).
Take `CS(=O)(=O)N1CCN(c2c(Cl)cccc2[N+](=O)[O-])CC1`: the AC50 result is “inactive”.
On the same count and under the same terms, the figure for `S=C(NCCSCc1c(Cl)cccc1Cl)Nc1ccccc1` is 7.08 µM (active).
Same read-out and setting: the entry for `CCCCN=C1N/C(=C\c2ccco2)C(=O)N1c1ccccc1` is “inactive”.
For the compound `COc1ccc(-c2nnn(CC(=O)N(CC(=O)NCCC(C)C)Cc3cccs3)n2)cc1OC`, the concentration at half-maximal activity (AC50) is 12.6 µM (active).
On the same count and under the same terms, to `COC(=O)[C@@]1(Cc2ccc(OC)cc2)[C@H]2c3cc(C(=O)N4CCCC4)n(Cc4cc(F)cc5c4OCOC5)c3C[C@H]2CN1C(=O)c1ccccc1` belongs 2.51 µM (active).
The same measure, in the same setting: to `COC(=O)C1=C(N)Oc2cc(C)n(CC3CCCO3)c(=O)c2C1c1ccccc1OC` (stereo unspecified) belongs 6.31 µM (active); to `COc1ccc(NC(=O)CCSc2cc(C)c3ccccc3n2)cc1`, 3.98 µM (active).
For `COc1ccccc1-n1c(SCC(=O)Nc2ccccc2F)nc2[nH]ncc2c1=O`, the half-maximal activity concentration (AC50) is 14.1 µM (active).
In the case of `CN1CCCN(C)C1c1cc([N+](=O)[O-])ccc1O`, the activity, negative = inhibition is -5.36% [at 11.4 µM] (inactive).
As for `CSc1nsc(SC)c1NC(=O)OCc1ccccc1`, the AC50 is 22.4 µM (active).
Turning to `CN1CCN(C(=O)c2ccc(-n3cccc3)cc2)CC1`, the AC50 entry was “inactive”.
On the same count and under the same terms, to `COc1ccc(C(=O)OC(C)CN2CCN(C)CC2)cc1OC` (stereo unspecified) belongs “inactive”; to `COc1cccc(-c2cncnc2NCc2ccccc2)c1`, 0.316 µM (active).
Regarding `Cc1cnc(C(=O)OCC(=O)NC(C)C)cn1`, the activity, negative = inhibition was -1.72% [at 2.29 µM] (inactive).
`COc1ccccc1CN1CCCC2(CCN(C(=O)c3ccncc3)CC2)C1`: the half-maximal activity concentration (AC50) was 6.31 µM (active).
Same read-out and setting: the figure for `CCOC(=O)C(=CNc1ncccc1C)C(=O)OCC` is 12.6 µM (active).
Take `O=C(CSc1cccc2cccnc12)OCC(=O)c1ccccc1`: the activity, negative = inhibition was 10.1% [at 2.29 µM] (inactive).
For the compound `CC1CSc2nc3sc4c(c3c(=O)n21)CCCC4` (stereo unspecified), the concentration at half-maximal activity (AC50) was 12.6 µM (active).
In the case of `COc1ccc(S(N)(=O)=O)cc1C(=O)NCCCN1CCN(c2ccc(C)cc2)CC1`, the activity, negative = inhibition is 1.35% [at 2.29 µM] (inactive).
With `COC(Cc1nnc(SC)n1-c1ccccc1)OC`, the AC50 result was “inactive”.
Still for that read-out and setting: to `Cc1cccc(C)c1NC(=O)C(NC=O)c1ccccc1Cl` (stereo unspecified) belongs 10 µM (active); to `CC1(C)Oc2ccc(NC(=O)c3ccco3)cc2O1`, “inactive”; to `O=S(=O)(c1ccccc1)N1CCC[C@@]2(CCN(c3ccncc3)C2)C1`, 3.98 µM (active).
Consider `Nc1nc2c(nc(Br)n2[C@@H]2O[C@H]3COP(=O)(O)O[C@@H]3[C@H]2O)c(=O)[nH]1`, for which the AC50 entry is “inactive”.
The same measure, in the same setting: the entry for `CSCCC(NC=C1C(=O)OC(C)(C)OC1=O)C(=O)O` (stereo unspecified) is “inactive”; for `Cc1noc(NS(=O)(=O)c2ccc(N/C=C\C(=O)c3ccc4c(c3)OCO4)cc2)c1C` it is 14.1 µM (active); for `CN(C)/C=C/C(=O)c1ccc(F)cc1` it is “inactive”.
Still for that read-out and setting: to `Nn1c(SCC(=O)N2CCOCC2)nnc1-c1ccccc1Cl` belongs “inactive”; to `CC1(C)OC(=O)NC1=O`, “inactive”.
Still for that read-out and setting: to `O=C1C(=O)c2ccccc2C(O)=C1C1CCC(c2ccc(Cl)cc2)CC1` (stereo unspecified) belongs “inactive”; to `CCCC/C=C/C(NC(=O)c1cccs1)c1ccccc1` (stereo unspecified), 12.6 µM (active).
On to `O=C(NNC(=O)C1CCCCC1)c1cnccn1`, for which the activity, negative = inhibition was -0.435% [at 2.29 µM] (inactive).
With `COC(=O)c1cc(=O)[nH]c(=O)[nH]1`, the activity, negative = inhibition was 0.116% [at 11.4 µM] (inactive).
On to `COc1c(O)cc2c(c1O)[C@@H]1O[C@@H](CO)[C@@H](O)[C@@H](O)[C@@H]1OC2=O`, for which the AC50 result is “inactive”.
On to `O=C1N=C2SCCN2/C1=C\c1c(Cl)cccc1Cl`, for which the AC50 is 10 µM (active).
Still for that read-out and setting: the figure for `CCCCOc1ccc(/C=C/C(=O)NCCc2nc3ccccc3[nH]2)cc1` is 12.6 µM (active); for `O=P(O)(O)CCP(=O)(c1ccccc1)c1ccccc1` it is “inactive”.
On the same count and under the same terms, to `C[C@H]1NC(=O)NC1=O` belongs “inactive”; to `O=C(O)CCC(=O)N1CCOc2ccc(Cl)cc21`, “inactive”.
In the case of `Cc1nn(C)c(Cl)c1S(=O)(=O)N[C@@H](c1ccccc1)[C@]1(C)C[C@H]1[C@@H](C)C(=O)Nc1ccc2ccccc2c1`, the AC50 is 1.26 µM (active).
Still for that read-out and setting: to `CCn1c2ccc(Cl)cc2c2nc3ccccc3nc21` belongs 15.8 µM (active).
Still for that read-out and setting: the entry for `O=[N+]([O-])c1ccc(Cl)c(-c2ccc(/C=N/c3c(-c4ccco4)nc4ccccn34)o2)c1` is “inactive”.
The same measure, in the same setting: to `Cc1cc(NC(=O)CCN2C(=O)C3C4CCC(C4)C3C2=O)c(C)cc1Br` (stereo unspecified) belongs 7.94 µM (active).
Regarding `CCCc1nnc(NC(=O)CCC(=O)NCc2ccccc2OC)s1`, the activity, negative = inhibition was 2.33% [at 2.29 µM] (inactive).
Regarding `C[C@H]1CN(S(=O)(=O)c2cccc3cnccc23)CCN1`, the AC50 is 10 µM (active).
